According to PubChem BioAssay (NCI):
“And” between values parts separate entries of the source, which are not always exact repeats. Equal entries are not always repeated. This is part of a sample that, as a whole, favours compounds with a hit. Of some 83,000 tested, about 20% had one in any assay.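 The endpoint reported here, percent growth, reads 100 for growth as untreated, 0 for no net growth and -100 for all cells dead.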 Values without a mark were called inactive. The source made the active and inactive calls. How the source made its calls: active means growth percent below 10; inactive means the rest.

Legend:
Assay in all cases: NCI-60 one-dose screen, 48 h (100 = growth as untreated, 0 = no growth, -100 = all killed)
Conditions in all cases: 10 µM unless noted
SK-MEL-2 melanoma = test system: SK-MEL-2 melanoma
EKVX NSCLC = test system: EKVX NSCLC
SN12C renal = test system: SN12C renal
UO-31 renal = test system: UO-31 renal
TK-10 renal = test system: TK-10 renal
ACHN renal = test system: ACHN renal
CAKI-1 renal = test system: CAKI-1 renal
A498 renal = test system: A498 renal
CCRF-CEM leukemia = test system: CCRF-CEM leukemia
MOLT-4 leukemia = test system: MOLT-4 leukemia

SMILES | growth (SK-MEL-2 melanoma) | growth (EKVX NSCLC) | growth (SN12C renal) | growth (UO-31 renal) | growth (TK-10 renal) | growth (ACHN renal) | growth (CAKI-1 renal) | growth (A498 renal) | growth (CCRF-CEM leukemia) | growth (MOLT-4 leukemia)
Cc1cc2nc(C(Cl)Cl)nc(-c3ccc(Cl)cc3)n2n1 | 49.2% | -14% (active) | 36.5% | -8.79% (active) | 4.92% (active) | -41.7% (active) | -38% (active) | -16.9% (active) | 29.2% | 21.6%
CNC(=O)c1cc(Oc2ccc3nc(NC(=O)Nc4ccc(C(F)(F)F)cc4)sc3c2)ccn1 | 92.9% | 53.5% | 71.1% | 65% | 55.3% | 73.4% | 92% | 98.8% | 68.1% | 73.3%
CC(=O)Nc1c(I)c(NC(C)=O)c(I)c(C(=O)O)c1I | 111% and 93.8% | 102% and 90.6% | 102% and 106% | 76.3% and 88.3% | 120% and 101% | 96.9% and 112% | 89.8% and 91.3% | 107% and 123% | 95.9% and 105% | 96.9% and 90.1%
COc1cc(F)c(/C=C/c2cc(/C=C/c3cc(OC)c(OC)cc3F)n(-c3cc(F)cc(F)c3)n2)cc1OC | 59.5% | 57.7% | 72.5% | 85.4% | 68.9% | 117% | 98.5% | 92.4% | 51.9% | 71.5%
CCN(c1cc(-c2ccc(CN3CCC(/C=C/S(=O)(=O)c4ccccc4)CC3)cc2)cc(C(=O)NCc2c(C)cc(C)[nH]c2=O)c1C)C1CCOCC1 | 92.5% | 87.4% | 63.6% | 44.7% | 121% | 80% | 51.4% | 51.1% | 38.2% | 26.8%
COc1ccc(-c2cc3cnc4ccccc4c3oc2=O)cc1 | 120% | 101% | 100% | 88.7% | 99.2% | 106% | 89.7% | 93.1% | 89% | 104%
